# PubChem BioAssay
# Activity calls are given as the source filed them.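 Rule for the calls: active = viability at or below 10% of carrier control in both of two separate runs; inconclusive = viability at or below 10% in only one of the two runs; inactive = the rest.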
# Assay: reduced viability of SK-BR-3 breast cancer cells – cell-based, 24 h, human, pilot screen (AID 572);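 note: compound exposure lasted between 18 and 24 h rather than exactly 24 h; 100% = carrier-treated control wells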
# Settings: SK-BR-3 viability, CellTiter-Glo luminescence, at 10 µM, stronger effect = lower value
row,Structure (SMILES),viability
1,CN/C(=C/[N+](=O)[O-])NCCSCc1ccc(CN(C)C)o1,116% (inactive)
2,CC1Oc2ccccc2N(CC(=O)NCc2cccs2)C1=O (stereo not given),77% (inactive)
3,COCCn1c(C)cc(C(=O)COC(=O)c2ccc(N3CCCC3=O)cc2)c1C,95% (inactive)
4,Cc1ccc(S(=O)(=O)N2CCN(C(=O)N3CCOCC3)C2c2ccc(N(C)C)cc2)cc1 (stereo not given),106% (inactive)
5,C/C(=C\c1ccco1)C1C(C#N)=C(N)OC2=C1C(=O)CC(C)(C)C2 (stereo not given),110% (inactive)
6,CC(=O)SCC(=O)N=c1sc2cc(F)ccc2n1C,90.5% (inactive)
7,COCCNC(=O)C(c1ccc(C)o1)N(Cc1cccs1)C(=O)c1snc(C(N)=O)c1N (stereo not given),87% (inactive)
8,c1ccc(-c2oc3ncnc(NCCN4CCOCC4)c3c2-c2ccccc2)cc1,90% (inactive)
9,CCOC(=O)C1=C(C)Nc2nc(SCC(=O)OC)nn2C1c1cc(F)cc(F)c1 (stereo not given),91.5% (inactive)
10,Cc1ccc(-c2nnc3c4ccccc4c(C)nn23)cc1S(=O)(=O)N1CCN(C)CC1,85% (inactive)
11,CCCCCC#CCC#CCC#CCC#CCCCC(=O)O,152% (inactive)
12,CCn1c(SCC(=O)N2CCN(c3ccc(Cl)cc3)CC2)nc2ccccc2c1=O,96% (inactive)
13,O=C(OC1CCc2ccccc2C1=O)c1ccccc1O (stereo not given),71% (inactive)
14,c1cc2c(cc1Cn1cnnn1)OCO2,96% (inactive)
15,Cc1cc(C)c(NC(=O)CSc2nnc(-c3ccncc3)n2Cc2ccco2)c(C)c1,91% (inactive)
16,CC1CCCCN1C(=O)Cn1nnc(-c2cccnc2)n1 (stereo not given),92% (inactive)
17,CCc1ccccc1NC(=O)c1ccoc1C,102% (inactive)
18,COc1ccccc1NC(=O)NC(N)=O,102% (inactive)
19,Cc1nc(-c2ccccc2)sc1C(N)=O,107% (inactive)
20,CCO/C([O-])=N/c1c[n+](N2CCOCC2)no1,81% (inactive)

row,Structure (SMILES),viability
1,N#Cc1cnc(SCCc2ccccc2)nc1N,78% (inactive)
2,CCCC1Cc2c(sc3ncnc(N)c23)CO1 (stereo not given),111% (inactive)
3,Cn1c(=O)c2c(nc(Br)n2CCSc2nnnn2-c2ccccc2)n(C)c1=O,76% (inactive)
4,CCn1cc(C(=O)NCc2ccco2)c(=O)c2cc(F)c(N3CCN(C(=O)c4ccco4)CC3)cc21,94% (inactive)
5,COc1ccc(C)cc1-n1nnnc1SC/C(O)=C(\C#N)c1nc2ccccc2[nH]1,96% (inactive)
6,Cc1cnc(NC(=O)CSc2nnc(-c3ccccc3)n2Cc2ccccc2)s1,99% (inactive)
7,CCN(CC)CCCNc1oc(-c2cccc(Cl)c2)nc1C#N,113% (inactive)
8,COc1cccc(NC(=O)C2CCCN2C(=O)Nc2cccc(F)c2)c1 (stereo not given),96% (inactive)
9,CN(C)CCC=C1c2ccccc2CCc2ccccc21,95% (inactive)
10,Cc1ccc(-c2nn[nH]n2)cc1,109% (inactive)
11,CCn1c(SCC(=O)Nc2ccc3c(c2)OCO3)nnc1-c1cnccn1,89% (inactive)
12,c1ccc(-c2cnc(CSc3ncnc4sccc34)o2)cc1,94% (inactive)
13,CCOC(=O)C1=C[C@]2(CC)CCCN3CCc4c(n1c1ccccc41)[C@@H]32,70% (inactive)
14,NCc1ccc(S(N)(=O)=O)cc1,124% (inactive)
15,COC(=O)c1cc(S(=O)(=O)N2CCOCC2)c(N2CCOCC2)cc1N1CCOCC1,124% (inactive)
16,CSc1oc(-c2ccccc2)nc1S(=O)(=O)c1ccc(F)cc1,92% (inactive)
17,Cc1c(NC(=O)CCc2ccc(S(=O)(=O)N3CCOCC3)cc2)c(=O)n(-c2ccccc2)n1C,93% (inactive)
18,CC(C)N(C(=O)N1CCC(c2nc(-c3ccncc3)no2)CC1)C(C)C,79% (inactive)
19,CCOC(=O)C1(CC)NC(c2cccc(F)c2)C2C(=O)N(CC)C(=O)C21 (stereo not given),104% (inactive)
20,CCCCN1C(=O)C2C(C(=O)Nc3cccc(OC)c3)C3C=CC2(O3)C1C(=O)NC1CCCCC1C (stereo not given),101% (inactive)
